From the supplement of paper PMC9477273 come the findings set out here.

This assay has as its system DRIVER-selected RNA biosensor (aptazyme) pool. The assay can be described thus: maximum fold change of ribozyme cleavage across biosensor pool versus no-compound control; higher = stronger biosensor response (ligand inhibits cleavage). The conditions noted are these: 10 µM. A digest of the protocol: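 Fold change of cleavage, the ratio of cleaved:uncleaved read fractions versus a no-compound condition corrected with reference sequences, is given as the maximum over all biosensors. It was measured by CleaveSeq on a pool of 1,730 array-resynthesized ribozyme biosensors transcribed by T7 with 9 mM rNTPs for 15–30 min at 37°C in the presence of one compound at 10 µM final, added from a 10x DMSO stock. After reverse transcription at 50°C, cleaved and uncleaved products were PCR-barcoded and counted by Illumina sequencing.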
Compound `c1ccc2nc3c(nc2c1)c1ccccc1n3CN1CCCCC1` yielded a maximum fold change of 10.9. As to `CCOC(=O)c1ccc(-c2sc3nc(N4CCOCC4)c4c(c3c2N)CC(C)(C)OC4)o1`, the maximum fold change was determined as 2.03.

For `Cc1nn2c(-c3ccncc3)nnc2c2ccccc12`, the maximum fold change stood at 10.8.

The compound `O=C(Cn1ccc2cc(S(=O)(=O)N3CCCC3)ccc21)NC1CC1` displayed a maximum fold change of 2.36. The compound `COc1ccc(-c2cc3c(=O)n(CC(=O)NCc4ccccn4)ncn3n2)cc1` displayed a maximum fold change of 3.51. Turning to `COc1ccc(-c2c(C)nn3c(N)c(C#N)cnc23)cc1OC`, the maximum fold change is 4.07.

The compound `CCOC(=O)c1cnc2c(OC)cccc2c1NCCCN(CC)CC` had a maximum fold change of 6.68. Then `C=Cc1ccc(Cn2c(C)c(CNCCc3ccccc3)c(C(=O)O)c2C)cc1`, with 2.07; and `Cc1ccccc1-c1nc(CS(=O)(=O)CC(=O)N2CCN(Cc3ccccc3)CC2)c(C)o1`, with 3.66. `COc1ccc(cc1C1=N/C(=CNc2ccccn2)/C(=O)O1)Cl` registered a maximum fold change of 6.85.

`CCOc1cc(C2c3c(-c4ccccc4O)n[nH]c3C(=O)N2CCO)ccc1OCc1ccccc1` (stereo unspecified) registered a maximum fold change of 3.55. In turn, `COc1ccccc1/C=C1N=C(c2ccc(Cl)c(Cl)c2)OC1=O` came in with a maximum fold change of 3.36. `CCOc1cc(C(=O)C(=O)c2ccc(OC)c(OCC)c2)ccc1OC` came in with a maximum fold change of 2.92. On to `O=C1NC2(CCCCC2)N(C(=O)c2ccc(Cl)cc2)C2=C1CCCC2`, for which the maximum fold change is 2.89.

With `COCCNC(=S)NCc1ccc2[nH]c(C)cc2c1`, the maximum fold change is 2.32.

Turning to `CCOc1ccccc1CNC(=O)c1ccc(CS(=O)Cc2ccc(Cl)cc2)o1` (stereo unspecified), the maximum fold change was found to be 4.15. The compound `Cc1nc(N2C(=O)c3oc4ccccc4c(=O)c3C2c2ccc(Cl)cc2)sc1C` (stereo unspecified) showed a maximum fold change of 2.07. `Clc1ccc2nc3c4ccccc4cnn3c2c1` registered a maximum fold change of 3.12. Take `COc1ccc(-c2nc(CS(=O)(=O)CC(=O)NC3CCC(C)CC3)c(C)o2)cc1` (stereo unspecified): the maximum fold change stood at 2.18. In the case of `COc1ccc(CN2CCN(Cc3csc(C)c3C)CC2)c(OC)c1OC`, the maximum fold change is 2.47. To `CCOC(=O)N1CCC(NC(=O)c2ccc(CS(=O)c3cccc(C)c3)o2)CC1` (stereo unspecified) belongs 2.53; to `Cc1cc(NC(=O)CSc2nc3ncccc3c(=O)n2CCc2ccccc2)[nH]n1`, 3.45; to `COc1cccc(-c2nc3sc4c(c3c(=O)n2CC(=O)NC2CCCCC2)CCCC4)c1`, 1.74. Then `CC1=[N+](CCCS(=O)(=O)O)SC2C=CC(Cl)=CC12` (stereo unspecified), with 1.77. Regarding `Cc1ccc(C(=O)/C=C2\Nc3ccccc3NC2=O)cc1C`, the maximum fold change came out at 7.35. To `O=C1N=c2sc(nn2C(=N)/C/1=Cc1cccn1Cc1ccccc1F)N1CCCC1` belongs 4.06; to `Cc1oc2ncn3c(C)nnc3c2c1C(=O)NC1CC1`, 2.62; to `CC(=Cc1ccccc1)/C=C1N=C(/C=C/c2ccccc2)OC/1=O`, 2.27. To `OCCCN/C=C/1C(=O)CC(CC1=O)c1ccc(cc1)OC` (stereo unspecified) belongs 1.74.

`COc1cccc(/C=N/NC(=N)N)c1O` came in with a maximum fold change of 5.16. To `CC(NC(=O)/C=C/c1ccccc1Cl)c1ccccc1` (stereo unspecified) belongs 2.1.
